Read-out in assay [1]: Thrombomodulin, THBD (gene 7056)
The experiment in a line: BSK_CASM3C_Thrombomodulin: BioMAP Diversity Plus: CASM3C Assay for Thrombomodulin Biomarker Activity (AID 2283051).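 Also: thrombomodulin protein level measured by ELISA 24 h after dosing.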 As to conditions: primary human coronary artery smooth muscle cells; actives raise or lower the signal.

Read-out in assay [2]: Tissue Factor, F3 (gene 2152)
The experiment in a line: BSK_CASM3C_TissueFactor: BioMAP Diversity Plus: CASM3C Assay for Tissue Factor Biomarker Activity (AID 2283052).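 Also: cell surface tissue factor protein level read by ELISA.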 Conditions: primary human coronary artery smooth muscle cells; actives raise or lower the signal.

Read-out in assay [3]: Interferon-gamma inducible Protein 10 (IP10), CXCL10 (gene 3627)
The experiment in a line: BSK_hDFCGF_IP10: BioMAP Diversity Plus: hDFCGF Assay for Interferon-gamma inducible Protein 10 (IP10) Biomarker Activity (AID 2283053). Conditions: primary human foreskin fibroblasts; actives raise or lower the signal. In outline:
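Primary foreskin fibroblasts, human; 24 h compound exposure; IP-10 by ELISA; bidirectional fit vs DMSO.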

Read-out in assay [4]: Urokinase-type plasminogen activator receptor (uPAR), PLAUR (gene 5329)
The experiment in a line: BSK_CASM3C_uPAR: BioMAP Diversity Plus: CASM3C Assay for Urokinase-type plasminogen activator receptor (uPAR) Biomarker Activity (AID 2283054).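 Also: cell-surface uPAR protein level quantified by ELISA.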 As to conditions: primary human coronary artery smooth muscle cells; actives raise or lower the signal.

Read-out in assay [5]: Vascular cell adhesion molecule 1 (VCAM1), VCAM1 (gene 7412)
The experiment in a line: BSK_CASM3C_VCAM1: BioMAP Diversity Plus: CASM3C Assay for Vascular cell adhesion molecule 1 (VCAM1) Biomarker Activity (AID 2283055).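 Also: VCAM-1 protein level quantified by ELISA on the cells.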 Conditions: primary human coronary artery smooth muscle cells; actives raise or lower the signal.

Read-out in assay [6]: Collagen III, COL3A1 (gene 1281)
The experiment in a line: BSK_hDFCGF_CollagenIII: BioMAP Diversity Plus: hDFCGF Assay for Collagen III Biomarker Activity (AID 2283056). Conditions: primary human foreskin fibroblasts; actives raise or lower the signal. The gist of the method: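 ELISA read-out of collagen III from human skin fibroblast cultures sampled 24 h post-dosing. Values were derived by bidirectional fitting relative to the DMSO vehicle control.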

Read-out in assay [7]: Epidermal growth factor receptor (EGFR), EGFR (gene 1956)
As to the kind of experiment: BSK_hDFCGF_EGFR: BioMAP Diversity Plus: hDFCGF Assay for Epidermal growth factor receptor (EGFR) Biomarker Activity (AID 2283057). As to conditions: primary human foreskin fibroblasts; actives raise or lower the signal. In outline: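 hDFCGF system, primary human foreskin fibroblasts; compound 24 h; EGFR measured by ELISA; DMSO = negative control/baseline; bidirectional fitting.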

Read-out in assay [8]: Interleukin-8 (IL8), CXCL8 (gene 3576)
The experiment in a line: BSK_hDFCGF_IL8: BioMAP Diversity Plus: hDFCGF Assay for Interleukin-8 (IL8) Biomarker Activity (AID 2283058). Conditions: primary human foreskin fibroblasts; actives raise or lower the signal. The gist of the method: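 Cells used are human skin primary fibroblasts. Chemical is added, cultures run 24 h, then IL-8 is quantified by ELISA, and gain or loss versus DMSO control is fitted in both directions.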

Assay [9] in a line: BSK_hDFCGF_Proliferation: Cell Proliferation Assessment in the BioMAP Diversity Plus: hDFCGF Assay (AID 2283059).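 Also: curves fitted for both rise and fall of signal versus DMSO baseline.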 As to conditions: primary human foreskin fibroblasts. The gist of the method:
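Sub-confluent human foreskin fibroblast cultures receive test chemical […]. Relative cell number is quantified by sulforhodamine B staining (0.1%, after 10% TCA fixation) at 560 nm, with bidirectional fitting referenced to DMSO.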

Read-out in assay [10]: Macrophage colony-stimulating factor (MCSF), CSF1 (gene 1435)
The experiment in a line: BSK_hDFCGF_MCSF: BioMAP Diversity Plus: hDFCGF Assay for Macrophage colony-stimulating factor (MCSF) Biomarker Activity (AID 2283060). As to conditions: primary human foreskin fibroblasts; actives raise or lower the signal. In outline:
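Primary human foreskin fibroblasts dosed with chemical; 24 h later, M-CSF quantified by ELISA; curves fitted in both directions vs DMSO negative control.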

Assay [11] in a line: BSK_hDFCGF_SRB: Viability Assessment in the BioMAP Diversity Plus: hDFCGF Assay (AID 2283061).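 Also: cells exposed to compound for 24 h before the read.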 As to conditions: primary human foreskin fibroblasts. In outline: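 Readout is SRB absorbance at 560 nm, reflecting total protein in parallel cultures of human foreskin fibroblasts harvested 24 h after chemical dosing. Activity was fitted bidirectionally relative to DMSO.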
Read-out in assay [12]: TIMP metallopeptidase inhibitor 1 (TIMP1), TIMP1 (gene 7076)
The experiment in a line: BSK_hDFCGF_TIMP1: BioMAP Diversity Plus: hDFCGF Assay for TIMP metallopeptidase inhibitor 1 (TIMP1) Biomarker Activity (AID 2283062). As to conditions: primary human foreskin fibroblasts; actives raise or lower the signal. In outline:
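Human skin fibroblasts (primary), hDFCGF system; compound exposure 24 h; TIMP-1 by ELISA; bidirectional fit vs DMSO negative control; overt cytotoxicity by SRB in parallel wells.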

Read-out in assay [13]: Monokine induced gamma interferon (MIG), CXCL9 (gene 4283)
As to the kind of experiment: BSK_hDFCGF_MIG: BioMAP Diversity Plus: hDFCGF Assay for Monokine induced gamma interferon (MIG) Biomarker Activity (AID 2283063). Conditions: primary human foreskin fibroblasts; actives raise or lower the signal. In outline:
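Chemicals were added to primary human foreskin fibroblast cultures, which were sampled 24 h later. MIG levels were then quantified by ELISA and responses fitted in both directions relative to DMSO.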

Read-out in assay [14]: Matrix Metallopeptidase 1 (MMP1), MMP1 (gene 4312)
The experiment in a line: BSK_hDFCGF_MMP1: BioMAP Diversity Plus: hDFCGF Assay for Matrix Metallopeptidase 1 (MMP1) Biomarker Activity (AID 2283064). Conditions: primary human foreskin fibroblasts; actives raise or lower the signal. The gist of the method:
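Primary human foreskin fibroblasts in the hDFCGF system were dosed with test chemical, and MMP1 was measured by ELISA 24 h later. Values come from bidirectional curve fitting against the DMSO baseline.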

Read-out in assay [15]: Vascular cell adhesion molecule 1 (VCAM1), VCAM1 (gene 7412)
As to the kind of experiment: BSK_hDFCGF_VCAM1: BioMAP Diversity Plus: hDFCGF Assay for Vascular cell adhesion molecule 1 (VCAM1) Biomarker Activity (AID 2283065).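 As to AC50: VCAM-1 protein level quantified by ELISA after 24 h chemical exposure.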 As to conditions: primary human foreskin fibroblasts; actives raise or lower the signal. The gist of the method: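 Human foreskin fibroblast primary cells, chemical exposure 24 h; VCAM-1 by ELISA; bidirectional fit, DMSO = negative control/baseline.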

Read-out in assay [16]: Plasminogen activator inhibitor-1 (PAI1), SERPINE1 (gene 5054)
As to the kind of experiment: BSK_hDFCGF_PAI1: BioMAP Diversity Plus: hDFCGF Assay for Plasminogen activator inhibitor-1 (PAI1) Biomarker Activity (AID 2283066). Conditions: primary human foreskin fibroblasts; actives raise or lower the signal. In outline: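 Primary dermal fibroblasts (human foreskin), hDFCGF system; compound 24 h; PAI-1 by ELISA; bidirectional fit vs DMSO control.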

Read-out in assay [17]: Intercellular Adhesion Molecule 1 (ICAM1), ICAM1 (gene 3383)
The experiment in a line: BSK_KF3CT_ICAM1: BioMAP Diversity Plus: KF3CT Assay for Intercellular Adhesion Molecule 1 (ICAM1) Biomarker Activity (AID 2283067). As to conditions: primary human keratinocytes with fibroblasts; actives raise or lower the signal. In outline:
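ICAM-1 levels are measured by ELISA 24 h after dosing a primary human co-culture of keratinocytes and foreskin fibroblasts. Activity in either direction is fitted relative to DMSO vehicle.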

Read-out in assay [18]: Interferon-gamma inducible Protein 10 (IP10), CXCL10 (gene 3627)
As to the kind of experiment: BSK_KF3CT_IP10: BioMAP Diversity Plus: KF3CT Assay for Interferon-gamma inducible Protein 10 (IP10) Biomarker Activity (AID 2283068). As to conditions: primary human keratinocytes with fibroblasts; actives raise or lower the signal. The gist of the method:
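ELISA read-out of IP-10 after 24 h chemical dosing of human skin primary co-culture (keratinocytes, foreskin fibroblasts). Gain or loss of signal relative to DMSO, bidirectional curve fit.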

Read-out in assay [19]: Interleukin-1 alpha (IL1a), IL1A (gene 3552)
As to the kind of experiment: BSK_KF3CT_IL1a: BioMAP Diversity Plus: KF3CT Assay for Interleukin-1 alpha (IL1a) Biomarker Activity (AID 2283070). As to conditions: primary human keratinocytes with fibroblasts; actives raise or lower the signal. The gist of the method: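 Human keratinocyte plus foreskin fibroblast primary co-culture, sampled 24 h after chemical dosing. IL-1a measured by ELISA; responses fitted bidirectionally against DMSO baseline (negative control), so gain or loss of signal both count.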

The nature of assay [20]: BSK_KF3CT_SRB: Viability Assessment in the BioMAP Diversity Plus: KF3CT Assay (AID 2283069).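 Also: total protein by sulforhodamine B staining as a cytotoxicity measure; read 24 h after compound addition.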 Conditions: primary human keratinocytes with fibroblasts. In outline: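 Human primary keratinocyte plus foreskin fibroblast co-culture exposed to chemicals for 24 h. Total protein measured by 0.1% sulforhodamine B staining after 10% TCA fixation, read at 560 nm; bidirectional fitting versus DMSO baseline.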

More than one record can exist for a structure, and the calls need not agree. Activity calls are given as the source filed them. The calls were made as follows: active = hit-call score of the fitted dose curve at least 0.9, where 1 is the maximum; inactive = score below 0.9.

What is called AC50 is the concentration at which the activity in the assay is half-maximal.

Consider `COc1cc(C=O)ccc1OC(=O)C(C)C`, for which the result in assay [1], in assay [2], in assay [3], in assay [4], in assay [5] and in assay [6] was inactive. For the same molecule, the outcome in assay [7], in assay [8], in assay [9], in assay [10], in [11] and in assay [12] was inactive. The result in assay [13], in assay [14], in assay [15], in assay [16], in assay [17] and in [18] was inactive. Moreover, the outcome in assay [19] was inactive. The AC50 in assay [4] is 5.27 µM (active).

Take `CC(=O)Nc1ccccc1O`: the outcome in assay [1], in [2], in assay [3], in [5], in [6] and in assay [7] was inactive. For the same molecule, the result in [8], in assay [9], in [10], in assay [11], in [12] and in [13] was inactive. The result in assay [14], in assay [15], in assay [16], in assay [17], in assay [18] and in [20] was inactive. For the same molecule, the result in [19] was inactive. The AC50 in assay [4] was 0.124 µM (active).

Regarding `c1ccc2sc(SN(C3CCCCC3)C3CCCCC3)nc2c1`, the AC50 in assay [1] was 3 µM (active); in assay [9] it was 2.77 µM (active); in assay [10] it was 0.951 µM (active); in assay [11], 4.26 µM (active); in assay [16], 2.8 µM (active). Further, the result in [2], in assay [3], in assay [4], in assay [5], in assay [6] and in [7] was inactive. The result in [8], in assay [12], in [13], in assay [14], in [15] and in [17] was inactive. In addition, the outcome in assay [18] and in assay [19] was inactive.

On to `CC(C)(COC(=O)c1ccccc1)COC(=O)c1ccccc1`, for which the outcome in assay [1], in [2], in assay [3], in assay [4], in assay [5] and in assay [7] was inactive. In addition, the result in assay [8], in [13], in assay [17], in assay [18], in assay [20] and in assay [19] was inactive. Moreover, the AC50 in [6] was 16.7 µM (active); in [9] it was 32.1 µM (active); in [10], 20 µM (active); in assay [11], 31.5 µM (active); in assay [12], 34.3 µM (active); in [15], 16.1 µM (active). In assay [16], the half-maximal activity concentration (AC50) was 32.9 µM (active).

In the case of `CC1COc2ccccc2N1C(=O)C(Cl)Cl` (stereo not given), the outcome in [1], in [3], in [7], in [8], in assay [10] and in assay [12] was inactive. Moreover, the outcome in assay [13] and in [17] was inactive. The AC50 in [2] is 4.8 µM (active); in assay [4], 7.08 µM (active); in assay [5] it was 10.2 µM (active); in [6] it was 0.0289 µM (active); in assay [9], 8.61 µM (active); in assay [11], 20 µM (active). Moreover, the concentration at half-maximal activity (AC50) in assay [14] is 20 µM (active); in assay [15] it was 1.78 µM (active); in assay [16], 0.0533 µM (active); in assay [19], 0.629 µM (active).

Turning to `CC(C)c1ccc(C(C)C)cc1`, the result in assay [1], in assay [3], in assay [6], in [7], in assay [8] and in assay [10] was inactive. Further, the outcome in assay [12], in [13], in [14], in [15], in assay [17] and in assay [18] was inactive. For the same molecule, the outcome in assay [19] was inactive. For the same molecule, the AC50 in [2] is 35.5 µM (active); in assay [4], 20 µM (active); in [5] it was 32.6 µM (active); in assay [9], 33.4 µM (active); in assay [11], 36.1 µM (active); in [16], 36.2 µM (active).

These data come from PubChem BioAssay (EPA / NIEHS).
